Here are results for 42 molecules from PubChem BioAssay AID1211 (NMMLSC, 2008).

The target of this test is Estrogen receptor (Homo sapiens) (UniProt P03372). The test is described as follows: ERalpha ligand binders by competition, primary screen, cell-based, Cos7 ERalpha-GFP, flow cytometry (AID 1211).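 Also: 0% = DMSO vehicle wells and 100% = no E2-Alexa633 signal left.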 The settings on record: fluorescent ligand competition, stronger effect = higher value. (In general: In flow cytometry, cells or beads pass a laser one at a time.)

Activity calls are given as the source filed them. No rule for the calls is given here.

Sequence of Estrogen receptor (Homo sapiens) (P03372 whole entry, looked up): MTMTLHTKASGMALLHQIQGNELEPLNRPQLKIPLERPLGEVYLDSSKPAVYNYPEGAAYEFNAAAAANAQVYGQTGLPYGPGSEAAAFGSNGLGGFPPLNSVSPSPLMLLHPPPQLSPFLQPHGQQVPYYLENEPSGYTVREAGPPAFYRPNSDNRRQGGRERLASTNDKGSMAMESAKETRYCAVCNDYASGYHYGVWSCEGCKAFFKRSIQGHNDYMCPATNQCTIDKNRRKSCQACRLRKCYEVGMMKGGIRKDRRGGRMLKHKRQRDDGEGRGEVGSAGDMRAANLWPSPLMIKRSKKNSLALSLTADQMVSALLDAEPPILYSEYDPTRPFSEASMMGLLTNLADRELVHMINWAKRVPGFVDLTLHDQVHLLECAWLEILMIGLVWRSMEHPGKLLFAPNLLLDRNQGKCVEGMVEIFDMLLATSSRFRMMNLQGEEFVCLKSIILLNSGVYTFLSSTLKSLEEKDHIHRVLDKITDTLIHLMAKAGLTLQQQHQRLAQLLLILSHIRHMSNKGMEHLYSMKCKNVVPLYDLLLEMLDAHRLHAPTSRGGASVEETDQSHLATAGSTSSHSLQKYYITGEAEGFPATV

For the molecule `Cc1ccc(Cn2c(NC(=O)c3ccco3)nc3ccccc32)cc1`, the inhibition of ligand binding is, setting by setting: (at 10 µM) 29% (inactive); (binding inhibition, at 0.1 µM) 11%.

With `CCSc1nnc(NC(=O)C2Cc3ccccc3CN2C(=O)c2ccco2)s1` (stereo not given), the inhibition of ligand binding runs as follows: (at 10 µM) 26% (inactive); (binding inhibition, at 0.1 µM) 44%.

Consider `Cc1c(Cc2ccccc2)c(=O)n2c([nH]c3ccccc32)c1C#N`, for which the inhibition of ligand binding (at 10 µM) is 5% (inactive).

On to `CCCc1c(C(=O)OCC)[nH]c2c1C(=O)CC(c1ccccc1)C2` (stereo not given), for which the inhibition of ligand binding (at 10 µM) was 27% (inactive).

Take `O=c1oc2c(CN3CCCC3)c(O)ccc2c2c1CCC2`: the inhibition of ligand binding (at 10 µM) was 0% (inactive).

With `COc1cc(/C=N/N2CCN(C3c4ccccc4-c4ccccc43)CC2)cc(OC)c1O`, for the setting “at 10 µM”, the inhibition of ligand binding is 0% (inactive).

In the case of `NC(=O)c1cccc2c1C(=O)N(C1CCCCC1)C2`, the inhibition of ligand binding runs as follows: (at 10 µM) 26% (inactive); (binding inhibition, at 0.1 µM) 39%.

As for `CC(C)CN(Cc1c(O)ccc2c3c(c(=O)oc12)CCC3)CC(C)C`, the inhibition of ligand binding (at 10 µM) is 6% (inactive).

As to `c1ccc(Cc2nnc3sc(-c4ccco4)nn23)cc1`, the inhibition of ligand binding reads like this: (at 10 µM) 34% (inactive); (binding inhibition, at 0.1 µM) 12%.

Consider `O=c1cc(-c2ccc(O)c(O)c2)oc2c(C3O[C@H](CO)[C@@H](O)[C@H](O)[C@H]3O)c(O)cc(O)c12` (stereo not given in full), for which the inhibition of ligand binding is, setting by setting: (at 10 µM) 28% (inactive); (binding inhibition, at 0.1 µM) 27%.

For the molecule `CCOc1[nH]c(/N=C/c2ccco2)c(C#N)c1C#N`, the inhibition of ligand binding is 21% (inactive) (at 10 µM) and 9% (binding inhibition, at 0.1 µM).

Consider `N#Cc1c2c(c(=O)n3c1[nH]c1ccccc13)CCCC2`, for which the inhibition of ligand binding (at 10 µM) is 23% (inactive).

Consider `CC1CCN(Cc2c(O)ccc3c4c(c(=O)oc23)CCC4)CC1`, for which, under “at 10 µM”, the inhibition of ligand binding was 0% (inactive).

Turning to `COc1ccc2c(c1)c(=O)oc1cc(OCC(=O)N3CCC(C)CC3)ccc12`, the inhibition of ligand binding reads like this: (at 10 µM) 0% (inactive); (binding inhibition, at 0.1 µM) 26%.

On to `COc1ccc2c(c1)c(=O)oc1cc(OCC(=O)NC3CCCCC3)ccc12`, for which the inhibition of ligand binding (at 10 µM) was 60% (inactive) and the inhibition of ligand binding (binding inhibition, at 0.1 µM) is 60%.

In the case of `O=c1cc(O)c2c(=O)n(-c3ccccc3)c3c(c2o1)CCCCCC3`, the inhibition of ligand binding reads like this: (at 10 µM) 31% (inactive); (binding inhibition, at 0.1 µM) 1%.

Turning to `COc1ccc(N2Cc3cccc(C(=O)O)c3C2=O)cc1`, the inhibition of ligand binding runs as follows: (at 10 µM) 26% (inactive); (binding inhibition, at 0.1 µM) 44%.

For `Brc1cc2c(cc1C1Nc3ccccc3C3C=CCC31)OCO2` (stereo not given), the inhibition of ligand binding is 0% (inactive) (at 10 µM) and 14% (binding inhibition, at 0.1 µM).

In the case of `CC(Nc1ccc(N2CCNCC2)cc1[N+](=O)[O-])C12CC3CC(CC(C3)C1)C2` (stereo not given), the inhibition of ligand binding (at 10 µM) is 5% (inactive).

Take `O=C(O)c1cc(-c2ccc(O)cc2)nc2ccccc12`: the inhibition of ligand binding (at 10 µM) was 5% (inactive).

For the molecule `Cc1sc2ncnc(SCC(=O)NC(=O)NCc3ccco3)c2c1C`, the inhibition of ligand binding (at 10 µM) was 19% (inactive).

For `CCCCCCc1cc2c3c(c(=O)oc2cc1OCC(=O)O)CCCC3`, the inhibition of ligand binding (at 10 µM) was 1% (inactive).

Consider `COc1ccc2c(c1)c1c3n2CCNC3CCC1` (stereo not given), for which the inhibition of ligand binding (at 10 µM) was 25% (inactive).

Turning to `CCOC(=O)c1sc(NC(=O)c2ccc3ncsc3c2)nc1C`, the inhibition of ligand binding is, setting by setting: (at 10 µM) 33% (inactive); (binding inhibition, at 0.1 µM) 36%.

For `O=S(=O)(/N=C(/Sc1ccccc1)c1ccccc1)c1ccccc1`, the inhibition of ligand binding (at 10 µM) is 0% (inactive) and the inhibition of ligand binding (binding inhibition, at 0.1 µM) is 24%.

Consider `O=C1CC(c2ccncc2)c2cc3c(cc2N1)OCCO3` (stereo not given), for which the inhibition of ligand binding (at 10 µM) is 0% (inactive).

Take `Cc1ccc2c(c1)[C@H]1OCC[C@H]1[C@@H](c1ccncc1)N2`: the inhibition of ligand binding (at 10 µM) was 34% (inactive).

Turning to `CCn1c2ccccc2c2cc(NC(=O)CSc3nnc(-c4ccc(OC)cc4)n3N)ccc21`, the inhibition of ligand binding (at 10 µM) was 53% (inactive) and the inhibition of ligand binding (binding inhibition, at 0.1 µM) turned out to be 17%.

Take `Nc1nc(N)c2sc3nc4c(cc3c2n1)CCC4`: the inhibition of ligand binding (at 10 µM) is 17% (inactive).

Consider `CC(C)C1Nc2ccc(S(N)(=O)=O)cc2C2C=CCC21` (stereo not given), for which the inhibition of ligand binding (at 10 µM) is 70% (active).

Regarding `O=c1oc2cc(O)c(Cl)cc2c2c1CCCC2`, under “at 10 µM”, the inhibition of ligand binding is 0% (inactive).

Regarding `COc1cc(C(=O)Nc2nnc(-c3sccc3C)s2)cc(OC)c1OC`, the inhibition of ligand binding was 2% (active) (at 10 µM) and 75% (binding inhibition, at 0.1 µM).

Turning to `COC(=O)c1ccc(CC(=O)c2c(C)cc(O)cc2O)o1`, the inhibition of ligand binding reads like this: (at 10 µM) 34% (inactive); (binding inhibition, at 0.1 µM) 43%.

As for `CC1CCCN(c2nc3c(c(=O)[nH]c(=O)n3C)n2Cc2ccccc2Cl)C1` (stereo not given), the inhibition of ligand binding reads like this: (at 10 µM) 33% (inactive); (binding inhibition, at 0.1 µM) 58%.

Regarding `C/C(N)=C(/C#N)C(=O)CSc1nnc(-c2ccc(OC(F)F)cc2)o1`, the inhibition of ligand binding is 20% (inactive) (at 10 µM) and 24% (binding inhibition, at 0.1 µM).

Turning to `CCOC(=O)C1=C(C)NC(=O)NC1c1ccco1` (stereo not given), the inhibition of ligand binding (at 10 µM) is 56% (inactive).

For the molecule `CC1(C)CC(=O)C=C(NC2CC(C)(C)NC(C)(C)C2)C1`, the inhibition of ligand binding (at 10 µM) is 0% (inactive).

For `COc1ccc2c(c1)[nH]c1c(=O)n(N)cnc12`, the inhibition of ligand binding by setting is: (at 10 µM) 55% (inactive); (binding inhibition, at 0.1 µM) 20%.

As for `Cc1ccnc(NS(=O)(=O)c2ccc(NC(=O)c3cc(-c4ccc(Br)cc4)nc4ccccc34)cc2)n1`, the inhibition of ligand binding was 49% (inactive) (at 10 µM) and 47% (binding inhibition, at 0.1 µM).

Take `CCCCOC(=O)c1c(C)oc2ccc(NS(=O)(=O)c3ccc4c5c(cccc35)C(=O)N4)cc12`: the inhibition of ligand binding reads like this: (at 10 µM) 66% (active); (binding inhibition, at 0.1 µM) 51%.

Turning to `CCc1oc2c(C)c(O)ccc2c(=O)c1-c1ccc2ccccc2n1`, the inhibition of ligand binding is 14% (inactive) (at 10 µM) and 54% (binding inhibition, at 0.1 µM).

Regarding `O=c1[nH]cnc2c1sc1nc3c(c(-c4ccc(Cl)cc4)c12)CCC3`, the inhibition of ligand binding is 41% (inactive) (at 10 µM) and 9% (binding inhibition, at 0.1 µM).
